# Assay results reported in PubChem BioAssay (NCATS).
# Several values for one entry are separate records, joined by “and”; a condition that tells them apart may be missing. Equal entries are not always repeated. Inconclusive results are not listed. Activity calls are given as the source filed them. Calls follow the shape of the dose curve; as a rule, active = well fitted activation curve with a large enough effect; inconclusive = small, poorly fitted or top-dose-only effect; inactive = no such curve, though single readings can be large or run the other way.
# Molecular target: Cellular tumor antigen p53 (Homo sapiens) (UniProt P04637)
# Sequence (P04637 whole entry, looked up): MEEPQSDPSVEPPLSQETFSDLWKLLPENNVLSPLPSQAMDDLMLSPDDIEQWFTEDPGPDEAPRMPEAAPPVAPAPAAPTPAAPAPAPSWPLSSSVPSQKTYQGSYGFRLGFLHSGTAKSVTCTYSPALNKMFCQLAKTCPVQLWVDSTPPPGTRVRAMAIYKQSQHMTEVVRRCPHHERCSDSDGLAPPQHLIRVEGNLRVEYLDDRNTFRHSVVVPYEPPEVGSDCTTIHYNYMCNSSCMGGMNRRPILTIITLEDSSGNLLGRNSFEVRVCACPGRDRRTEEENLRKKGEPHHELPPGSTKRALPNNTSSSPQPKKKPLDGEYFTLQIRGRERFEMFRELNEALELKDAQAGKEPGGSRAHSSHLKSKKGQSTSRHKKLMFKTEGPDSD
# Assay: Primary qHTS for small molecule compounds that upregulate eGFP-tagged delta133p53alpha (in N-terminal) cells. (AID 2060322); also: nearly all actives have a fitted effect of over 75% in size;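 as to activation: series mostly up to about 56 µM; 0% = DMSO vehicle and 100% = reference activator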
# Settings: NCI-H358 eGFP-delta133p53alpha fluorescence, 24 h; activation: hits give high values
# How it was run: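 NCI-H358 cells pre-induced 24 h with 10 ng/ml doxycycline to express N-terminal eGFP-delta133p53alpha, then dosed 24 h at 37C without doxycycline; fixed, Hoechst-stained, GFP intensity by laser scanning cytometry, normalized to DMSO (0%) and 57.5 uM 5-azacytidine (100%).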
# Potency is read from the fitted curve at half-maximal effect.
SMILES,activation,Potency
CCN(CC)CCNc1ccc(CO)c2sc3ccccc3c(=O)c12,28.5% (inactive),
O=C1C(CCS(=O)c2ccccc2)C(=O)N(c2ccccc2)N1c1ccccc1 (centres undefined),15.1% (inactive),
C[N+]1(C)[C@@H]2CC(OC(=O)[C@H](CO)c3ccccc3)C[C@H]1[C@H]1O[C@@H]12 (some centres undefined),14% (inactive),
CC(=O)c1ccc2c(c1)N(CCCN1CCC(CCO)CC1)c1ccccc1S2,0% (inactive),
O=C(O)[C@@H]1[C@H]2C[C@H]3c4[nH]c5ccccc5c4CCN3C[C@@H]2CC[C@@H]1O,,3.09 µM (active)
COC(=O)c1cccnc1,-4.18% (inactive),
COc1ccc(CCC(C)=O)cc1,-5.86% (inactive),
CC(=O)OCC(=O)[C@@]1(O)[C@H](OC(C)=O)C[C@H]2[C@@H]3CCC4=CC(=O)C=C[C@]4(C)[C@@]3(F)[C@@H](O)C[C@@]21C,4.18% (inactive),
CCCCOc1ccc(C(=O)CCN2CCCCC2)cc1,10.9% (inactive),
CCC(Sc1nnc2c(n1)[nH]c1ccccc12)C(=O)N1c2ccccc2Sc2ccccc21 (centres undefined),12.3% (inactive),
O=C(O)CCc1nc2ccccc2[nH]1,0.565% (inactive),
CNC1[C@H](O)C(O[C@@H]2C(O)C(O[C@H]3O[C@H]([C@@H](C)NC)CC[C@H]3N)[C@@H](N)C[C@H]2N)OC[C@]1(C)O (some centres undefined),-1.3% (inactive),
Cc1cc(=O)n(-c2ccccc2)n1C,-16.7% (inactive),
C[C@]12C=CC(=O)C=C1CC[C@@H]1C2=CC[C@]2(C)[C@@H](C(=O)CN3CCN(c4cc(N5CCCC5)nc(N5CCCC5)n4)CC3)CC[C@@H]12,-22.1% (inactive),
OCc1ccccn1,8.37% (inactive),
O=C1O[C@H](CO)[C@@H](O)[C@H](O)[C@H]1O,6.69% (inactive),
O=C(Nc1ncc(SCCN2CCCC2)s1)[C@]1(c2ccc(S(=O)(=O)C3CC3)cc2)C[C@@H]1C1CCCCC1,26.3% (inactive),
CNC(=O)c1ccc(Nc2cc(Nc3ccccc3S(=O)(=O)C(C)C)c3cc[nH]c3n2)nc1,,19.3 µM (active)
COc1cc2c(cc1OC)[C@@H]1Cc3ccc(OC)c(OC)c3CN1CC2,19.3% (inactive),
Nc1ccc([N+](=O)[O-])c(C(F)(F)F)c1,-10.7% (inactive),
CCCCCCCCCCCCCCCC(=O)OC(C)C,-15.3% (inactive),
CC(=O)N[C@H]1[C@H]([C@H](O)[C@H](O)CO)OC(C(=O)O)=C[C@@H]1N=C(N)N,5.02% (inactive),
C1=CC2C3C=CC(C3)C2C1 (centres undefined),16.4% (inactive),
Cc1nc2n(c(=O)c1CCN1CCC(c3noc4cc(F)ccc34)CC1)CCCC2,2.45% (inactive) and 8.37% (inactive),
